# Reference: article PMC5913336, “True equilibrium measurement of transcription factor-DNA binding affinities using automated polarization microscopy”
# Tests used:
# Details in all cases: tags: N-GST (pGEX-6P-1, kept); dsDNA, one strand shown
# Croc = target: T1, Croc (Drosophila melanogaster, UniProt P32027 54-175); experiment: FP; 20 mM Tris-acetate pH 7.0, 50 "nM" NaCl as printed (probably mM), 0.01% Tween 20, 0.1 mM DTT; conventional titration
# T1 sequence: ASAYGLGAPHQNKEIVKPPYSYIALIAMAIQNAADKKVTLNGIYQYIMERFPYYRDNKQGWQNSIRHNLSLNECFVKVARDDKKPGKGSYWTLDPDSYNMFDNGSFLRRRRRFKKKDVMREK
# Ems = target: T2, Ems (Drosophila melanogaster, UniProt P18488 373-462); experiment: FP; 33 mM phosphate pH 7.0, 90 mM NaCl, 0.01% Tween 20, 0.1 mM DTT, 0.5% agarose; room temperature
# T2 sequence: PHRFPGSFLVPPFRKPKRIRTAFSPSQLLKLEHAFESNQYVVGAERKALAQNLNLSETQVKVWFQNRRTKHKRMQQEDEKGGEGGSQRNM
# Hkb = target: T3, Hkb (Drosophila melanogaster, UniProt Q9VN10 181-296); experiment: as above
# T3 sequence: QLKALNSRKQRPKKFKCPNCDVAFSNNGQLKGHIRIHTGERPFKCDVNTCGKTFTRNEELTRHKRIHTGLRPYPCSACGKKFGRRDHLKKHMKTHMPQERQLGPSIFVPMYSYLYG
# Fkh = target: T4, Fkh (Drosophila melanogaster, UniProt P14734 209-300); experiment: as above
# T4 sequence: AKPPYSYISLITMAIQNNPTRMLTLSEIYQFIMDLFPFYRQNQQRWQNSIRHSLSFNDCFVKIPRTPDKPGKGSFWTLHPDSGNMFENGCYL
# EcR = target: T5, EcR (Drosophila melanogaster, UniProt P34021 251-348); experiment: as above
# T5 sequence: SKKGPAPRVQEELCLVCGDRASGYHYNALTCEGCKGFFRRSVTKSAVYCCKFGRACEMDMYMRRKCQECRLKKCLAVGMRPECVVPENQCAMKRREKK
# Gsc = Gsc (Drosophila melanogaster, UniProt P54366 267-356); experiment: as above
# Gsc, sequence (P54366 267-356): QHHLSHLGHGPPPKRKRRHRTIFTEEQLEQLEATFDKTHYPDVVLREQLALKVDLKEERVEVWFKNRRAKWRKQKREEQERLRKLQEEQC
# Optix = target: T6, Optix (Drosophila melanogaster, UniProt Q95RW8 139-229); experiment: as above
# T6 sequence: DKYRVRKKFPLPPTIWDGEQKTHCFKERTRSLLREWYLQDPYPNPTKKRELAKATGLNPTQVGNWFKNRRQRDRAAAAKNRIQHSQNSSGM
sequence,measurement,setting,value
TTAGATGAATATA,binding signal,Croc,2300 Kd / Kd of best base at the position
CACGTAATTAGATCA,binding signal,Ems,2.14 Kd / Kd of best base at the position
CAGGTAATTAGCTCA,binding signal,Ems,1.11 Kd / Kd of best base at the position
CCCGTAATTAGCTCA,binding signal,Ems,1.04 Kd / Kd of best base at the position
CACGTAATTAGCTCA,Kd,Ems,~1.7 nM
ATGGGGCGTGAT,binding signal,Hkb,2.01 Kd / Kd of best base at the position
AAGGGGCGTGAA,binding signal,Hkb,2.74 Kd / Kd of best base at the position
AGTTAAATCTTGA,binding signal,Fkh,14.3 Kd / Kd of best base at the position
AGTTAAATATTGG,binding signal,Fkh,1.17 Kd / Kd of best base at the position
AGTTAAATACTGA,binding signal,Fkh,27.4 Kd / Kd of best base at the position
AGGTAAATATTGA,binding signal,Fkh,1.27 Kd / Kd of best base at the position
AGTTAAATTTTGA,binding signal,Fkh,7.9 Kd / Kd of best base at the position
AGTTAAATATTTA,binding signal,Fkh,1.68 Kd / Kd of best base at the position
AGTAAAATATTGA,binding signal,Fkh,4.77 Kd / Kd of best base at the position
AGTTAAATATCGA,binding signal,Fkh,6.39 Kd / Kd of best base at the position
AGCTAAATATTGA,binding signal,Fkh,3.26 Kd / Kd of best base at the position
AGTGAAATATTGA,binding signal,Fkh,6.68 Kd / Kd of best base at the position
AATTAAATATTGA,binding signal,Fkh,2.06 Kd / Kd of best base at the position
AGTTAAATATTCA,binding signal,Fkh,2.02 Kd / Kd of best base at the position
AGTTAAATGTTGA,binding signal,Fkh,102 Kd / Kd of best base at the position
AGTTAAATAGTGA,binding signal,Fkh,2.35 Kd / Kd of best base at the position
ATTTAAATATTGA,binding signal,Fkh,1.06 Kd / Kd of best base at the position
AGTTAACTATTGA,binding signal,Fkh,10.2 Kd / Kd of best base at the position
TGTTAAATATTGA,binding signal,Fkh,1.33 Kd / Kd of best base at the position
AGTTAAAAATTGA,binding signal,Fkh,18.5 Kd / Kd of best base at the position
AGTTAAATATTGC,binding signal,Fkh,2.76 Kd / Kd of best base at the position
AGTTAAATATGGA,binding signal,Fkh,3.07 Kd / Kd of best base at the position
AGTTAATTATTGA,binding signal,Fkh,6.31 Kd / Kd of best base at the position
GGTTAAATATTGA,binding signal,Fkh,6.61 Kd / Kd of best base at the position
AGTTAAATATAGA,binding signal,Fkh,1.73 Kd / Kd of best base at the position
AGTCAAATATTGA,binding signal,Fkh,3.44 Kd / Kd of best base at the position
AGTTAAATATTGT,binding signal,Fkh,1.97 Kd / Kd of best base at the position
AGTTGAATATTGA,binding signal,Fkh,59.1 Kd / Kd of best base at the position
AGTTAAGTATTGA,binding signal,Fkh,37.9 Kd / Kd of best base at the position
AGTTAAACATTGA,binding signal,Fkh,29.1 Kd / Kd of best base at the position
CGTTAAATATTGA,binding signal,Fkh,8.05 Kd / Kd of best base at the position
AGTTATATATTGA,binding signal,Fkh,18.4 Kd / Kd of best base at the position
AGATAAATATTGA,binding signal,Fkh,1.16 Kd / Kd of best base at the position
AGTTAGATATTGA,binding signal,Fkh,60.9 Kd / Kd of best base at the position
AGTTTAATATTGA,binding signal,Fkh,32.1 Kd / Kd of best base at the position
ACTTAAATATTGA,binding signal,Fkh,7.14 Kd / Kd of best base at the position
AGTTAAATATTGA,Kd,Fkh,~17 nM
AGTTAAAGATTGA,binding signal,Fkh,14.9 Kd / Kd of best base at the position
AGTTAAATAATGA,binding signal,Fkh,2.19 Kd / Kd of best base at the position
AGTTACATATTGA,binding signal,Fkh,4.6 Kd / Kd of best base at the position
AGTTAAATATTAA,binding signal,Fkh,1.49 Kd / Kd of best base at the position
AGTTCAATATTGA,binding signal,Fkh,2.55 Kd / Kd of best base at the position
GCATGACCCCTAC,binding signal,EcR,2.1 Kd / Kd of best base at the position
AATTAATCCCAT,binding signal,Gsc,1.16 Kd / Kd of best base at the position
AATTAATCCGAC,binding signal,Gsc,1.04 Kd / Kd of best base at the position
AACTAATCCGAT,binding signal,Gsc,2.52 Kd / Kd of best base at the position
AATTAATCCGAT,Kd,Gsc,~3.8 nM
AATTAAGCCGAT,binding signal,Gsc,4.74 Kd / Kd of best base at the position
AGAGTCATAGCT,binding signal,Optix,51.6 Kd / Kd of best base at the position
AATTAATGCGAT,binding signal,Gsc,9.37 Kd / Kd of best base at the position
AATTAATCAGAT,binding signal,Gsc,1.75 Kd / Kd of best base at the position
CATTAATCCGAT,binding signal,Gsc,4.41 Kd / Kd of best base at the position
AGCGTGATAGCT,binding signal,Optix,4.94 Kd / Kd of best base at the position
AATTAATCCTAT,binding signal,Gsc,2.32 Kd / Kd of best base at the position
ACTTAATCCGAT,binding signal,Gsc,10.4 Kd / Kd of best base at the position
